From the supplement of paper PMC8866396
± gives the standard deviation of the averaged measurements.

test system: IL-6-GFP PC-9; assay: cell viability (CCK-8 OD) relative to DMSO control (fraction of control); higher = more viable cells; conditions: compound concentration: 10 uM; treatment time: 48 h
Procedure, shortened: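 In 96-well plates, 3000 cells/well of PC-9 or PC-9GR lung cancer cells with lentiviral IL-6-GFP overexpression received each compound of a purchased 510-compound library at a final 10 μM for 48 h. Viability, measured by CCK-8 absorbance, is each well's optical density relative to the vehicle control well. Data come from two independent replicates.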

Compound | cell viability
CC(C)c1nc(N(C)S(C)(=O)=O)nc(-c2ccc(F)cc2)c1/C=C/C(O)CC(O)CC(=O)O (centres undefined) [Rosuvastatin] | 1.12 ± 0.1
CCC(C)C(=O)OC1CC(O)C=C2C=CC(C)C(CCC(O)CC(O)CC(=O)O)C21 (centres undefined) [Pravastatin] | 0.999 ± 0.22
Cl.N=C1CCCN1Cc1[nH]c(=O)[nH]c(=O)c1Cl [Tipiracil hydrochloride] | 1.25 ± 0.059
CNC(=O)c1ccc(N2C(=S)N(c3cnc(C#N)c(C(F)(F)F)c3)C(=O)C23CCC3)cc1F | 1.02 ± 0.11
CCc1nc(C(N)=O)c(Nc2ccc(N3CCC(N4CCN(C)CC4)CC3)c(OC)c2)nc1NC1CCOCC1 [Gilteritinib (ASP2215)] | 0.315 ± 0.11
CCCC(=O)OC1(C(=O)CO)CCC2C3CCC4=CC(=O)CCC4(C)C3C(O)CC21C (centres undefined) [Hydrocortisone butyrate] | 1.08 ± 0.073
CC1(C)C2CCC1(C)C(O)C2 (centres undefined) [Borneol] | 0.778 ± 0.016
CC12CCC(CC1=O)C2(C)C (centres undefined) [Camphor] | 0.786 ± 0.061
O=C(O)CCCCC1CCSS1 (stereo not drawn) [(+)-α-Lipoic acid] | 1.21 ± 0.024
Cc1nc(NC(=O)N2CCCC2C(N)=O)sc1-c1ccnc(C(C)(C)C(F)(F)F)c1 (centres undefined) [Alpelisib (BYL719)] | 0.934 ± 0.11
CC(C)c1nc(CN(C)C(=O)NC(CCN2CCOCC2)C(=O)NC(CCC(Cc2ccccc2)NC(=O)OCc2cncs2)Cc2ccccc2)cs1 (centres undefined) [Cobicistat (GS-9350)] | 1.14 ± 0.22
CC(C)=CCCC(C)(OC1OC(CO)C(O)C(O)C1O)C1CCC2(C)C1C(O)CC1C3(C)CCC(O)C(C)(C)C3C(OC3OC(CO)C(O)C(O)C3O)CC12C (centres undefined) [Ginsenoside Rg1] | 1.15 ± 0.17
CC(O)CO.CCOc1ccc(Cc2cc(C3OC(CO)C(O)C(O)C3O)ccc2Cl)cc1.O (centres undefined) [Dapagliflozin propanediol monohydrate] | 1.14 ± 0.11
COc1ccc2c(c1)c(CC(=O)O)c(C)n2C(=O)c1ccc(Cl)cc1 [Indomethacin] | 1.03 ± 0.027
Cc1coc2c1C(=O)C(=O)c1c-2ccc2c(C)cccc12 [Tanshinone I] | 1.51 ± 0.29
CCN1CCN(Cc2ccc(Nc3ncc(F)c(-c4cc(F)c5nc(C)n(C(C)C)c5c4)n3)nc2)CC1.CS(=O)(=O)O | 0.415 ± 0.016
Cc1nc2ccc(CN(C)c3ccc(C(=O)NC(CCC(=O)O)C(=O)O)s3)cc2c(=O)[nH]1 (centres undefined) [Raltitrexed] | 0.506 ± 0.17
O=C([O-])CC(O)(CC(=O)[O-])C(=O)[O-].O=C([O-])CC(O)(CC(=O)[O-])C(=O)[O-].[BiH6+3].[K+].[K+].[K+] [Gastrodenol] | 0.986 ± 0.29
NC1CN(c2c(F)cc3c(=O)c(C(=O)O)cn(C4CC4F)c3c2Cl)CC12CC2.NC1CN(c2c(F)cc3c(=O)c(C(=O)O)cn(C4CC4F)c3c2Cl)CC12CC2.O.O.O (centres undefined) [Sitafloxacin Hydrate] | 1.01 ± 0.042
COc1ccc2cc1Oc1ccc(cc1)CC1c3cc(c(OC)cc3CCN1C)Oc1c(OC)c(OC)cc3c1C(C2)N(C)CC3 (centres undefined) [Tetrandrine] | 1.3 ± 0.043

Compound | cell viability
Nc1cccc2c1C(=O)N(C1CCC(=O)NC1=O)C2=O (centres undefined) [Pomalidomide] | 1.22 ± 0.12
O=C(O)c1ccccc1OP(=O)(O)O [Fosfosal] | 1.01 ± 0.21
O=c1[nH]c(=O)n(C2CC(O)C(CO)O2)cc1F (centres undefined) [Floxuridine] | 0.808 ± 0.25
CN(C)C/C=C/C(=O)Nc1cc2c(Nc3ccc(F)c(Cl)c3)ncnc2cc1OC1CCOC1.O=C(O)/C=C\C(=O)O.O=C(O)/C=C\C(=O)O (centres undefined) [Afatinib (BIBW2992) Dimaleate] | 0.167 ± 0.22
Cn1cc(C2=C(c3cccc(N)c3)C(=O)NC2=O)c2ccccc21 | 0.677 ± 0.15
O=C([O-])Cc1ccccc1Nc1c(Cl)cccc1Cl.[K+] [Diclofenac Potassium] | 1.13 ± 0.18
O=C(O)c1cc(-c2ccc(F)cc2F)ccc1O [Diflunisal] | 1.15 ± 0.15
NC(=O)Cc1cccc(C(=O)c2ccccc2)c1N [Nepafenac] | 0.958 ± 0.1
Cc1nc(Nc2ncc(C(=O)Nc3c(C)cccc3Cl)s2)cc(N2CCN(CCO)CC2)n1.Cl [Dasatinib hydrochloride] | 0.438 ± 0.063
CC(=O)Oc1ccccc1C(=O)O [Aspirin] | 1.23 ± 0.12
CN1CCC(=C2c3ccccc3CCc3sccc32)CC1.O=C(O)CC(O)C(=O)O [Pizotifen Malate] | 1.22 ± 0.16
Cc1ccc(-c2cc(C(F)(F)F)nn2-c2ccc(S(N)(=O)=O)cc2)cc1 [Celecoxib] | 1.09 ± 0.051
O.O.O=C([O-])CCNC(=O)c1ccc(N=Nc2ccc(O)c(C(=O)[O-])c2)cc1.[Na+].[Na+] [Balsalazide disodium] | 1.34 ± 0.11
Cc1cc2c(C(N)=O)cccc2n1-c1nc2c(c(NCc3ccccc3)n1)COCC2 | 0.261 ± 0.0057
Cn1nnc2c(C(N)=O)ncn2c1=O [Temozolomide] | 0.6981 ± 0.0048
CCC(=O)OC1(C(=O)CCl)C(C)CC2C3CC(F)C4=CC(=O)C=CC4(C)C3(F)C(O)CC21C (centres undefined) [Halobetasol Propionate] | 1.05 ± 0.29
COc1cc(C2c3cc4c(cc3C(OC3OC5COC(C)OC5C(O)C3O)C3COC(=O)C23)OCO4)cc(OC)c1O (centres undefined) [Etoposide] | 0.537 ± 0.17
CC1(C)CCC(C)(C)c2cc(NC(=O)c3ccc(C(=O)O)cc3)ccc21 [Tamibarotene] | 1.28 ± 0.11
COc1cc2nccc(Oc3ccc(NC(=O)C4(C(=O)Nc5ccc(F)cc5)CC4)cc3)c2cc1OC | 0.56 ± 0.041
